From PubChem BioAssay (NCATS)
Records with an inconclusive call do not appear. Values without a mark were called inactive. The call rests on the fitted dose curve; in most records, active means well fitted inhibition curve with a large enough effect; inconclusive means small, poorly fitted or top-dose-only effect; inactive means no such curve, though single readings can be large or run the other way.

What follows are molecules tested against Retinaldehyde dehydrogenase 3 (Homo sapiens) (UniProt P47895) (assay: qHTS for Inhibitors of the Aldehyde Dehydrogenase Family (ALDH1A3) Validation screen (AID 2061312; further: nearly all actives have a fitted effect of over 45% in size)). Conditions: ALDH1A3 enzyme inhibition qHTS validation, fluorescence; series mostly up to 84.7 µM; activity change, negative = inhibition: at the top concentration.
On the % scale 0 is the no-effect control and ±100 the full control effect.

SMILES	activity change, negative = inhibition
N#Cc1ccc(COC[C@H]2O[C@@H](n3c(NCc4ccc(Cl)c(Cl)c4)nc4c(N)ncnc43)[C@H](O)[C@@H]2O)cc1	-10% [at 42.4 µM]
CCOC(=O)[C@@H](N)Cc1ccc(-c2cc(O[C@H](c3ccc(Cl)cc3-n3ccc(C)n3)C(F)(F)F)nc(N)n2)cc1	2.7%
CCc1cc2c(cc1CC)CC(NCC(O)c1ccc(O)c3[nH]c(=O)ccc13)C2 (stereo not given)	12.3%
CN(C)CC(=O)Nc1ccc2[nH]c(=O)c3ccccc3c2c1	5.05%
CNC1CN(c2ccc3c(=O)c(C(=O)O)cn(-c4nccs4)c3n2)CC1OC (stereo not given)	-0.123% [at 20.1 µM]
COc1ccc(NS(=O)(=O)c2sc3ccc(Cl)cc3c2C)cc1N1CCNCC1	11.4%
NC(=O)c1nc(Nc2ccccc2)sc1NC(=O)C1CCCCC1	30.6%
COc1c(Nc2ncc(Cl)c(N[C@H]3[C@@H](C(N)=O)[C@@H]4C=C[C@H]3C4)n2)ccc2c1CC[C@@H](N1CCOCC1)CC2	-28.3%
O=C(/C=C\n1cnc(-c2cc(C(F)(F)F)cc(C(F)(F)F)c2)n1)N1CC(F)(F)C1	-10.8%
COc1cc(N(C)CCN(C)C)c(N)cc1Nc1nccc(-c2cn(C)c3ccccc23)n1	112%
C[C@@H](CN1CCC(n2c(=O)[nH]c3cc(Cl)ccc32)CC1)NC(=O)c1ccc2ccccc2c1	1.92%
CC(C)[C@@](C)(O)[C@@H]1CN(c2nc(-c3[nH]nc4ncccc34)c(F)cc2Cl)CCN1	342%
Cc1ccccc1-c1cc(N2CCN(C)CC2)ncc1N(C)C(=O)C(C)(C)c1cc(C(F)(F)F)cc(C(F)(F)F)c1	-8.28%
CC(C)(C(=O)NCC(F)(F)C(F)(F)F)C(=O)NC1C(=O)Nc2ccccc2-c2ccccc21 (stereo not given)	21.1%
NC(=O)C(CCC(F)(F)F)N(Cc1ccc(-c2ncon2)cc1F)S(=O)(=O)c1ccc(Cl)cc1 (stereo not given)	1.49%
CC(C)(C)CC(C)(C)c1ccc(OCCOCC[N+](C)(C)Cc2ccccc2)cc1	55.7%
CCCc1cc(C)[nH]c(=O)c1CNC(=O)c1cc(-c2ccc(N3CCN(C(C)C)CC3)nc2)cc2c1cnn2C(C)C	94.1%
COc1cc2c(cc1-c1c(C)noc1C)ncc1[nH]c(=O)n(C(C)c3ccccn3)c12 (stereo not given)	10.3%
CCS(=O)c1nc(-c2cccc(OCc3ccccc3)c2)cc(C(F)(F)F)n1 (stereo not given)	1.72%
CC[C@H](C)[C@H]1O[C@]2(CC[C@@H]1C)C[C@@H]1C[C@@H](C/C=C(\C)[C@@H](O[C@H]3C[C@H](OC)[C@@H](O[C@H]4C[C@H](OC)[C@@H](O)[C@H](C)O4)[C@H](C)O3)[C@@H](C)/C=C/C=C3\CO[C@@H]4[C@H](O)C(C)=C[C@@H](C(=O)O1)[C@]34O)O2	19.5%

SMILES	activity change, negative = inhibition
Fc1ccc(C2CCNC[C@H]2COc2ccc3c(c2)OCO3)cc1 (stereo not given in full)	105%
CC[C@H]1OC(=O)[C@H](C)[C@@H](O[C@H]2C[C@@](C)(OC)[C@@H](O)[C@H](C)O2)[C@H](C)[C@@H](O[C@@H]2O[C@H](C)C[C@H](N(C)C)[C@H]2O)[C@](C)(O)C[C@@H](C)C(=O)[C@H](C)[C@H]2OC(=O)O[C@@]21C	0.548%
COc1cc(C(=O)O)ccc1NC(=O)C1NC(CC(C)(C)C)C(C#N)(c2ccc(Cl)cc2F)C1c1cccc(Cl)c1F (stereo not given)	1.41%
O=C(c1ccccc1)c1ccc2nc(NC(=O)c3csc(C4CCN(c5ncnc6ccsc56)CC4)n3)[nH]c2c1	0.726%
CC(Oc1cc(-n2cnc3ccc(CN4CCN(C)CC4)cc32)sc1C(N)=O)c1ccccc1C(F)(F)F (stereo not given)	36.2%
CC1CCN(C(c2ccc(F)cc2)c2ccc(C(C)C(=O)O)cc2-c2ccc(C(F)(F)F)cc2)CC1 (stereo not given)	15.5%
N#Cc1ccc(COc2ccc(-c3cccc4nc(NC(=O)C5CC5)nn34)cc2)cn1	-17%
O=C(NC1CCN(CCCCC2(C(=O)NCC(F)(F)F)c3ccccc3-c3ccccc32)CC1)c1ccccc1-c1ccc(C(F)(F)F)cc1	208%
COc1ccc2nc(-c3cc(OC)c(OC)c(OC)c3)cc(C(=O)NCC(=O)Nc3ccc(C(C)=O)cc3)c2c1	18.6%
COc1cc(/C=C/C(=O)N2CCN(CC(=O)N3CCCC3)CC2)cc(OC)c1OC	21.7%
CCCSc1nc(N[C@@H]2C[C@H]2c2ccc(F)c(F)c2)c2nnn([C@@H]3C[C@H](OCCO)[C@@H](O)[C@H]3O)c2n1	-46%
CCN(CC)CCN(Cc1ccc(-c2ccc(C(F)(F)F)cc2)cc1)C(=O)Cn1c(SCc2ccc(F)cc2)nc(=O)c2c1CCC2	278%
Cc1ccc(O)cc1Nc1ccnc(Nc2cccc(C(N)=O)c2)n1	-15.1%
Cc1cn(-c2cc(NC(=O)c3ccc(C)c(Nc4nccc(-c5cnccn5)n4)c3)cc(C(F)(F)F)c2)cn1	17.1%
Fc1ccc(-n2cc(CCCCN3CCC4(CC3)OCc3ccccc34)c3ccccc32)cc1	55.6%
CC(C)C1CCC(C(=O)N[C@@H](Cc2ccccc2)C(=O)O)CC1 (stereo not given in full)	-25.4%
CC(C)Oc1ccc(C(=O)NC(CNC(=O)CN(C)C)Cc2ccc(-c3cn4cccc(C(C)O)c4n3)cc2)cc1Cl (stereo not given)	212%
CN(C)C(=O)COC(=O)c1cc(-c2ccc(C3CCNCC3)cc2)c2ccc(-c3ccc(C(F)(F)F)cc3)cc2c1	13.3%
CCC(=C(c1ccc(OCCN2CCCC2)cc1)c1ccc(OCCN2CCCC2)cc1)c1ccccc1	147%
CN(C)C(CCOc1cccc2ccccc12)c1ccccc1 (stereo not given)	-7.35%
